These results are taken from PubChem BioAssay (NCATS).

Where “and” joins values, the source holds several entries; their conditions need not be identical. Equal values may be shown once. Values without a mark were called inactive. Results filed as inconclusive are left out. Calls of active or inactive are those of the source. Unless noted, the call rests on the fitted dose curve; in most records, active means well fitted curve in the direction sought with a large enough effect; inconclusive means small, poorly fitted or top-dose-only effect, or another doubt; inactive means no such curve, though single readings can be large; an effect the other way counts as inactive or inconclusive.

Assay [1] can be described thus: qHTS assay for small molecule antagonists of the retinoid-related orphan receptor gamma (ROR-gamma) signaling pathway - cell viability counter screen (AID 720652; active means well fitted curve in the direction sought with a large enough effect in the repeat runs; an effect the other way counts as inactive or inconclusive;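 further: CHO reporter cells with doxycycline-induced ROR-gamma expression; series mostly up to about 92 µM; compound exposure lasted 16 hr before ATP read; on the % scale 0 is the no-effect control and ±100 the full control effect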). In a few lines: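 CHO cells carrying TET-inducible ROR and RORE-luciferase reporter, plated 5 hr, then dosed with compound plus doxycycline. After 16 hr at 37 C, viability read as intracellular ATP by CellTiter-Glo luminescence.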
(In qHTS, concentration-response curves come from the screen itself.)

A short description of assay [2]: qHTS assay for small molecule agonists of the antioxidant response element (ARE) signaling pathway measured by Nrf2-dependant transcriptional activity - cell viability counter screen (AID 720653; active means well fitted curve in the direction sought with a large enough effect in the repeat runs; an effect the other way counts as inactive or inconclusive; further: on the % scale 0 is the no-effect control and ±100 the full control effect). The following applies: ARE-bla HepG2 viability, CellTiter-Glo ATP luminescence, 16 h; max response: stronger effect = lower value. An outline of the steps:
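Cytotoxicity counter screen: intracellular ATP quantified by CellTiter-Glo luminescence in the same ARE-bla HepG2 plates, after 16 h compound exposure and a 2 h beta-lactamase substrate step.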

Assay [3] in a line: qHTS Assay for Identifying Gametocytocidal Compounds (AID 743244). Further: potency means the concentration at half of the fitted maximal effect.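 On max response: on the % scale 0 is the no-effect control and ±100 the full control effect; actives lower the fluorescent signal which means gametocytes are killed.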 To be noted: P. falciparum 3D7 stage III-V gametocytes, alamarBlue, 72 h; max response: stronger effect = lower value. In a few lines:
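Stage III–V gametocytes of P. falciparum 3D7 were seeded at 20,000 cells/well onto pre-dispensed compounds. After 72 h, 37 °C, 5% CO2, alamarBlue was added for another 24 h.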

The nature of assay [4]: qHTS assay for cell viability of HEK293 cells (AID 743288). Further: on the % scale 0 is the no-effect control and ±100 the full control effect; nearly all actives have a fitted effect of over 50% in size. To be noted: ATP luminescence (CellTiter-Glo), 18 h, stronger effect = lower value. An outline of the steps:
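Environmental chemicals tested in qHTS format against parental HEK293 cells; 18 h treatment, 37 C; read-out ATP luminescence (CellTiter-Glo), 30 min RT development.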

A short description of assay [5]: qHTS assay for cell viability of the p53RE-bla HCT-116 cell line (AID 743292). Further: on the % scale 0 is the no-effect control and ±100 the full control effect; nearly all actives have a fitted effect of over 55% in size. In a few lines:
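Viability of compound-treated p53RE-bla HCT-116 cells is taken from ATP-dependent luciferase luminescence. Treatment lasts 16 h at 37 C after a 5 h settling period; detection follows 30 min at room temperature.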

A short description of assay [6]: qHTS assay for measurement of the activity of small molecule inhibitors on Zika virus induced Caspase-3 activity in human iPSC derived neural progenitor cells (hNPCs) (AID 1224857). Further: % of control where 0% means no effect; nearly all actives have a fitted effect of over 65% in size. An outline of the steps: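 Values are percent inhibition of virus-induced caspase-3/7 signal, scaled between uninfected cells and ZIKV-infected cells. Infection used 2 FFU/cell for 6 h after 1 h compound exposure.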

Assay [7] can be described thus: qHTS assay for measurement of the activity of small molecule inhibitors on Zika virus induced Caspase-3 activity in human astrocytoma cells (AID 1224859).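 Further: plate controls were ZIKV-infected untreated cells for no effect and uninfected cells for full effect.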 In a few lines: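 Compound added 1 h pre-infection; ZIKV 2 FFU/cell on SNB-19 cells, 6 h, 37 C/5% CO2. Caspase-Glo 3/7 luminescence; values as % inhibition of ZIKV-induced caspase activity.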
A short description of assay [8]: P-glycoprotein substrates identified in KB-8-5-11 adenocarcinoma cell line, qHTS therapeutic library screen (AID 1346987). Further: nearly all actives have a fitted effect of over 65% in size. Further: potency means the concentration at half of the fitted maximal effect. An outline of the steps:
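KB-8-5-11, a colchicine-selected P-gp-overexpressing KB-3-1 subline, was grown without colchicine for the assay. Cells were seeded at 500 cells/well, dosed in concentration-response and incubated 72 h at 37 degree C, 5% CO2. Viability was read by CellTiter-Glo luminescence.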

A short description of assay [9]: qHTS for Activators of Parkin Expression: LOPAC Validation Assay (FLuc Reporter) (AID 720573;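 further: 0% = DMSO and 100% = positive control compounds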). In a few lines:
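FLuc luminescence read-out from a neuronal line expressing a Parkin-promoter-driven coincidence reporter. Cells treated 24 h at 37 C, 5% CO2 with compounds at 7 concentrations; signal increase normalized to DMSO and positive control.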

For assay [10], the target named is T1, Hexokinase-4 (Homo sapiens) + Glucokinase regulatory protein (Homo sapiens) (UniProt P35557+Q14397). In words: qHTS assay for inhibitors of recombinant human GCK-GKRP interaction: Diaphorase-coupled assay (AID 743205). An outline of the steps:
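Resorufin fluorescence (525/590 nm), read each minute over 30 min, reports GCK activity coupled via G6PDH and diaphorase. Reaction: 10 nM GST-GCK, 10 nM FLAG-GKRP, 5 mM glucose, 0.4 mM ATP, 0.15 mM NADP+, 0.1 mM resazurin.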

Assay [11] has as its target T1, Hexokinase-4 (Homo sapiens) + Glucokinase regulatory protein (Homo sapiens). In words: qHTS assay for inhibitors of recombinant human GCK-GKRP interaction: ADP-Glo assay (AID 743206).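 Further: plate controls were DMSO plus enzyme for no effect and no enzyme for full effect.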 In a few lines: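 GST-GCK and FLAG-GKRP (15 nM each in the dispensed mix, with 2 uM S6P) react with 0.4 mM ATP and 5 mM glucose (final) in Hepes pH 7.6 for 60 min at room temperature. ADP is measured by ADP-Glo luminescence.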

Assay [12] has the same target. In words: qHTS assay for inhibitors of recombinant human GCK-GKRP interaction: HTRF assay (AID 743207).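 Further: 0% = DMSO with GCK present and -100% = DMSO wells lacking GCK.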 An outline of the steps:
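HTRF read-out (ex 320 nm; 615/665 nm emission) after 60 min RT equilibration of 5 nM GST-GCK, 5 nM FLAG-GKRP, 2 uM S6P, compound and anti-FLAG/anti-GST detection antibodies; signal normalized between DMSO wells with and without GCK.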

Assay [13] in a line: Natriuretic polypeptide receptor (hNpr1) antagonism - Pilot counterscreen GloSensor control cell line (AID 1347045; calls by dose curve; further: series mostly up to about 38 µM; on the % scale 0 is the no-effect control and ±100 the full control effect). In a few lines:
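HEK293 cGMP GloSensor cells preloaded 2 h with 2% GloSensor reagent, then compound 30 min before baseline luminescence read. Stimulated with 50 uM sodium nitroprusside, 20 min at room temperature, then read again; counterscreen for Npr1 antagonism.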

T1 sequence (P35557 whole entry, looked up): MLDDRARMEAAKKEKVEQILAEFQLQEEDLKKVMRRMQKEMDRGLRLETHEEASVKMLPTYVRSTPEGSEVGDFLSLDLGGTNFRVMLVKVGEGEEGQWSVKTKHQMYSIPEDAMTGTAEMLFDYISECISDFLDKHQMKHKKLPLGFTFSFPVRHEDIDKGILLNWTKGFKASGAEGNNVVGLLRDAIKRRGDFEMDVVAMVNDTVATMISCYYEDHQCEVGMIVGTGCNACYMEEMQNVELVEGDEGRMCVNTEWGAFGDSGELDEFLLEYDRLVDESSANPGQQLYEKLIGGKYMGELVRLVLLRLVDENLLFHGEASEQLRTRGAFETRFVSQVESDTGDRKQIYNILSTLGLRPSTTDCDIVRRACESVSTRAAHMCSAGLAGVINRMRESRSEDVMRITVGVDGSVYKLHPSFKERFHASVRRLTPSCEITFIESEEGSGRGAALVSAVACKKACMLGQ
T1 sequence (Q14397 whole entry, looked up): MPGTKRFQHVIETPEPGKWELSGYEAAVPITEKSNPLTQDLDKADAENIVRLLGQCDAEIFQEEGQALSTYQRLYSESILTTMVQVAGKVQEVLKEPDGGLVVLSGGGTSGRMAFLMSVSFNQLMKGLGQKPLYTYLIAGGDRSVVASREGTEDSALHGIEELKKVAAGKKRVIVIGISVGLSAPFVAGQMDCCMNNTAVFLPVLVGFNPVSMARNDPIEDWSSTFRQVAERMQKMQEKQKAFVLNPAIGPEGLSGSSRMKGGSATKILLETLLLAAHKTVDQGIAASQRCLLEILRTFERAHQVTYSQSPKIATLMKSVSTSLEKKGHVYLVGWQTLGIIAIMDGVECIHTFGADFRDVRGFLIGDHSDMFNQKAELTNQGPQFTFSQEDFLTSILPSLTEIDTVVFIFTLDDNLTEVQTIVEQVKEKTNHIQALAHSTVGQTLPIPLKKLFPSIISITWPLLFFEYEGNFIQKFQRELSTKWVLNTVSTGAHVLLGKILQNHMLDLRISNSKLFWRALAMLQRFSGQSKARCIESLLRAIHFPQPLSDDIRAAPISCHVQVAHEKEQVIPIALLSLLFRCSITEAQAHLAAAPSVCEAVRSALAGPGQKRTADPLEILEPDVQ

As for `C1=CC2C3C=CC(C3)C2C1` (stereo unspecified), the compound was called inactive in assay [1] and in assay [7]. Moreover, the max response in [2] was -2.11%; in assay [3], -11.9%; in [4], -14.2%. Besides, the Potency entry in [5], in assay [6] and in assay [8] was “inactive” each time.

Consider `Nc1cccc2c(N)cccc12`, for which the compound was classed as inactive in assay [1] and in assay [7]. Moreover, in assay [4], the max response is -10.7% and -9.55%. Moreover, the Potency result in [5], in assay [6] and in assay [8] was “inactive” each time.

On to `CCCCCCCCCCCC[N+](C)(C)Cc1ccccc1`, for which the max response is -5.65% in [2] and -18.2% in assay [4]. Moreover, the Potency in assay [3] is 5.01 µM (active). Moreover, the Potency entry in assay [5], in [6] and in assay [8] was “inactive” throughout. Besides, in [7], the compound was called inactive.

`COc1cc(C(=O)NC2CCCNC2)cc(OC)c1OC` (stereo unspecified): the max response in [3] was -0.328%. For the same compound, the Potency result in [6] and in assay [8] was “inactive” in each case. The call in [7] was inactive.

As to `CC(=O)OC/C=C(C)/C=C/C=C(C)/C=C/C1=C(C)CCCC1(C)C`, the compound was classed as inactive in assay [1] and in assay [7]. Also, the max response is 6.19% and 7.05% in assay [2]; -2.65% in assay [3]; -22.5% and -3.76% in [4]. In addition, the Potency entry in assay [5], in assay [6] and in assay [8] was “inactive” each time.

As to `Cc1ccc(O)cc1`, the outcome in assay [1] and in assay [7] was inactive. The max response is -5.41% in [2]; -13.3% and 9.92% in [3]; 0.239% in assay [4]. For the same compound, the Potency entry in [5], in [6] and in assay [8] was “inactive” each time.

Consider `COC(=O)C1=CO[C@@H](O)[C@@H]2C(CO)=CC[C@H]12`, for which the outcome in [9], in assay [10], in assay [11], in assay [12] and in [7] was inactive. The Potency entry in assay [6], in assay [8] and in [13] was “inactive” in each case.

On to `CC(CCc1ccc2c(c1)OCO2)NN` (stereo unspecified), for which the max response in [3] is 15.4%. Besides, the Potency entry in assay [6] and in assay [8] was “inactive” in each case. Also, in [7], the result was inactive.

Take `O=C1NC2CCCCN2C12CCN(CCCN1c3ccccc3CCc3ccc(Cl)cc31)CC2` (stereo unspecified): the Potency result in assay [6] is “inactive”. In addition, the result in assay [7] was inactive. For the same compound, the Potency in [8] is 16.4 µM (active).

As to `COc1ccccc1N1CCN(CCN2C(=O)CC3(CCCC3)CC2=O)CC1`, the compound was classed as inactive in [9], in [10], in [11], in assay [12] and in assay [7]. For the same compound, the max response in [3] was 21.4%. The Potency entry in assay [6], in [8] and in assay [13] was “inactive” in each case.

As for `O=C(Oc1ccccc1)c1ccccc1O`, the compound was called inactive in [1] and in assay [7]. Further, the max response was -7.62% and 5.57% in assay [2]; 1.49% and 4.97% in [4]. The Potency entry in [5], in assay [6] and in assay [8] was “inactive” each time.

Consider `Cc1cc(C(C)(C)C)c(O)c(C(C)(C)C)c1`, for which the outcome in [1] and in assay [7] was inactive. In addition, the max response in [2] is -5.59% and 4.89%; in assay [4], -0.0848% and 0.626%. Besides, the Potency result in [5], in assay [6] and in [8] was “inactive” throughout.

Take `Cc1ncc(CO)c(CO)c1O`: the max response in assay [2] is -5.07%; in [3], -15.9%; in assay [4], -15.6%. The Potency result in [5], in assay [6] and in assay [8] was “inactive” each time. Moreover, the result in assay [7] was inactive.

Consider `C[N+](C)(C)CCO`, for which the result in assay [9], in assay [10], in assay [11], in assay [12] and in assay [7] was inactive. The max response in [3] is 1.6% and 15%. In addition, the Potency result in assay [6], in assay [8] and in [13] was “inactive” in each case.

For the compound `COC(=O)c1c(Cl)c(Cl)c(C(=O)OC)c(Cl)c1Cl`, the max response in [2] was -11.1%; in assay [4], -7.06%. For the same compound, the Potency result in [5], in assay [6] and in assay [8] was “inactive” throughout. The result in assay [7] was inactive.

With `O=C(CO)[C@@H](O)[C@H](O)[C@@H](O)CO`, the Potency entry in assay [6] and in [8] was “inactive” throughout. The result in assay [7] was inactive.

Turning to `C[N+]1(CC2COC(c3ccccc3)(c3ccccc3)O2)CCCCC1` (stereo unspecified), the Potency result in assay [6] and in assay [8] was “inactive” each time. Further, in assay [7], the compound was called inactive.

Take `C[C@H]1NCc2cc(-c3ccc4c(=O)c(C(=O)O)cn(C5CC5)c4c3OC(F)F)ccc21`: the Potency result in [6] and in assay [8] was “inactive” throughout. Further, in assay [7], the compound was called inactive.

In the case of `c1ccc2occc2c1`, the result in assay [1] and in [7] was inactive. Further, the max response in assay [2] was 3.88% and -20.4% and 16.8%; in [3] it was -7.52%; in [4] it was -2.02% and -29.2% and -7.14%. For the same compound, the Potency entry in assay [5], in [6] and in [8] was “inactive” in each case.

`CCCC(=O)c1cc(O)c(O)cc1O`: the results for the max response in assay [2], in assay [3] and in assay [4] were -22.5%, 30.2% and -20%, respectively. The Potency result in assay [5], in [6] and in assay [8] was “inactive” each time. In assay [7], the compound was classed as inactive.

For `OCc1c[nH]c2ccccc12`, the compound was called inactive in assay [1] and in assay [7]. The figures for the max response in assay [2] and in [4] were 3.93% and 5.55%, respectively. In addition, the Potency entry in [5], in [6] and in assay [8] was “inactive” each time.

As to `N[C@@H](Cn1ccc(=O)c(O)c1)C(=O)O`, the outcome in [9], in assay [10], in [11], in [12] and in assay [7] was inactive. In assay [3], the max response is 9.87%. Also, the Potency entry in assay [6] and in [13] was “inactive” in each case. Also, the outcome in assay [8] was “inactive [at 5.11 µM]”.
